# Assay results taken from PubChem BioAssay (NCATS).
# Results filed as inconclusive are left out. A call without a number means that no potency is given here. Active and inactive are the calls of the source. The call rests on the fitted dose curve; in most records, active means well fitted inhibition curve with a large enough effect; inconclusive means small, poorly fitted or top-dose-only effect; inactive means flat fitted curve, though single readings scatter.
# Biological target: Calcium and integrin-binding protein 1 (Homo sapiens) (UniProt Q99828)
# Sequence (Q99828 whole entry, looked up): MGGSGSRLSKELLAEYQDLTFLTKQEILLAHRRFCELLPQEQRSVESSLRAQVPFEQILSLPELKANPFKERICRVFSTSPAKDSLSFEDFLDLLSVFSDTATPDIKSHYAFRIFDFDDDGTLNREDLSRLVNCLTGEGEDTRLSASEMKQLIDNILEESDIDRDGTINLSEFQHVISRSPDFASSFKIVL
# Test: Primary qHTS for Identification of Calcium Integrin Binding Protein 1 (CIB1) Competitor (AID 1508620)
# In short: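 CIB1-GST (1 uM final) and compound incubated 15 min at room temperature before adding FITC-alphaIIb peptide tracer (100 nM final). Competition for binding read by fluorescence polarization (ex 480, em 540) after another 15 min at room temperature.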
# Potency means the concentration at half of the fitted maximal effect.
row,Structure (SMILES),Potency
1,CCNC(=O)c1ccc(-c2ccc3ncnc(NCC4CCCO4)c3c2)o1 (stereo unspecified),inactive
2,Cn1nnnc1Sc1ncnc2scc(-c3ccc(C(F)(F)F)cc3)c12,inactive
3,Cc1ccc(C[C@H](C(=O)O)N2C(=O)c3ccc(C(=O)O)cc3C2=O)cc1,inactive
4,O=C1CCCC2=C1C(c1[nH]ncc1Cl)NC(=NCCc1ccccc1)N2 (stereo unspecified),inactive
5,N#Cc1nc(Nc2ccccc2)nc(NC2CCCC2)n1,inactive
6,COc1cccc(C2c3c(ncn(-c4ccc(-c5ccccc5)cc4)c3=N)Oc3ccc4ccccc4c32)c1 (stereo unspecified),inactive
7,O=c1c2ccccc2nc2sc(NCc3ccccc3)nn12,inactive
8,O=S1(=O)N=C(Sc2ccc3c(c2)OCCO3)c2ccccc21,inactive
9,CC(=O)Nc1ccc(S(=O)(=O)N2CCN(c3ccc(C(C)=O)cc3)CC2)cc1,inactive
10,COc1cc(O)c([C@H](CC(=O)N2CC(C)CC(C)C2)c2ccc3c(c2)OCO3)c(OC)c1 (stereo partly specified),inactive
11,O=C(Nc1ccc(Cl)c(Cl)c1)Nc1nnc(C2CCCCC2)s1,inactive
12,Cc1cccc(-n2cnc3cc(C(=O)N4CCC(N5CCOCC5)CC4)ccc32)c1,inactive
13,O=C(Nc1cncc(-c2cccnc2)c1)c1cccs1,inactive
14,Oc1ccc(-c2ccccc2F)c2cccnc12,inactive
15,COc1ccc(C2Nc3ccccc3C(=O)N2Cc2ccccc2)cc1COc1cccc(C)c1 (stereo unspecified),inactive
16,O=S(=O)(Nc1nc(-c2ccccc2C(F)(F)F)nc2ccccc12)c1ccc(Br)cc1,inactive
17,O=C(NCc1ccccc1)Nc1nnc(-c2ccncc2)s1,inactive
18,COC(=O)C1CCc2sc(NC(=O)Cc3ccccc3)c(C(=O)Nc3ccc(Cl)cc3)c21 (stereo unspecified),inactive
19,CN1CCc2ccc3c4c2[C@]1(C)Cc1cccc(c1-4)OCO3,39.8 µM (active)
20,COc1cccc(CNc2ccc(S(=O)(=O)Nc3cccs3)cc2)c1O,inactive
21,Nc1ncc(-c2cccc(-c3nn4c(=O)cc(N5CCNCC5)nc4s3)c2)cn1,inactive
22,O=C1NS(=O)(=O)C(c2ccccc2)C1c1ccccc1 (stereo unspecified),inactive
23,NC(=O)C1CCN(c2nc(-c3cccc(N)c3)cs2)CC1,inactive
24,Nc1cccc(CNc2ccc(S(=O)(=O)Nc3nccs3)cc2)c1O,inactive
25,O=C1c2ccccc2C(=O)N1c1cccnc1,inactive
26,Cc1c(C(=O)OCC(C)(C)C)[nH]c2c1C(=O)CC(c1ccco1)C2 (stereo unspecified),inactive
